Experimental data as given in PubChem BioAssay (NCATS).
Where “and” joins values, the source holds several entries; their conditions need not be identical. Equal values may be shown once. Values without a mark were called inactive. Results filed as inconclusive are left out. Entries that show only a call come without a potency. Where a structure was tested more than once in an assay, its records may differ in their call. Calls of active or inactive are those of the source. Unless noted, calls follow the shape of the dose curve; as a rule, active = well fitted curve in the direction sought with a large enough effect; inconclusive = small, poorly fitted or top-dose-only effect, or another doubt; inactive = no such curve, though single readings can be large; an effect the other way counts as inactive or inconclusive.

How the values were obtained:
[1] = test system: NIH3T3; test: qHTS assay to identify novel small-molecules to repurpose for Merkel cell carcinoma treatment (AID 1296009); conditions: MCC and control cell lines, CellTiter-Glo viability, 72 h; series mostly up to 44.8 µM; also: nearly all actives have a fitted effect of over 60% in size
Procedure, shortened: (§1)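 qHTS format: cells treated with library compounds in DMSO across 8 (NPC) or 11 (MIPE) concentrations. Readout after 72 hr at 37 degree celsius was CellTiter-Glo luminescence.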

[2] = test system: UISO; test: as above; conditions: MCC and control cell lines, CellTiter-Glo viability, 72 h; series mostly up to 46 µM
Procedure, shortened: as §1

[3] = test system: WaGa; test: as above; conditions: MCC and control cell lines, CellTiter-Glo viability, 72 h; series mostly up to 46 µM
Procedure, shortened: as §1

[4] = test system: C33A; test: Primary qHTS to identify gynecologic anti-cancer compounds using libraries of approved drugs and bioactive compounds (AID 1345084); conditions: Gynecologic cancer cell panel viability, ATPlite luminescence, 48 h; series mostly up to 57.5 µM; also: nearly all actives have a fitted effect of over 55% in size
Procedure, shortened: (§2)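 Cell viability after 48 h drug treatment, ATPlite luminescence readout; five doses.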

[5] = test system: CAOV3; test: as above; conditions: Gynecologic cancer cell panel viability, ATPlite luminescence, 48 h; series mostly up to 57.5 µM
Procedure, shortened: as §2

[6] = test system: CASKI; test: as above; conditions: Gynecologic cancer cell panel viability, ATPlite luminescence, 48 h; series mostly up to 57.5 µM
Procedure, shortened: as §2

[7] = test system: Es-2; test: as above; conditions: Gynecologic cancer cell panel viability, ATPlite luminescence, 48 h; series mostly up to 57.5 µM
Procedure, shortened: as §2

[8] = test system: Hek293T; test: as above; conditions: Gynecologic cancer cell panel viability, ATPlite luminescence, 48 h, control line for the selectivity index; series mostly up to 57.5 µM
Procedure, shortened: as §2

[9] = test system: JEG-3; test: as above; conditions: Gynecologic cancer cell panel viability, ATPlite luminescence, 48 h; series mostly up to 57.5 µM
Procedure, shortened: as §2

[10] = test system: PA-1; test: as above; conditions: Gynecologic cancer cell panel viability, ATPlite luminescence, 48 h; series mostly up to 57.5 µM
Procedure, shortened: as §2

[11] = test system: SKOV3; test: as above; conditions: Gynecologic cancer cell panel viability, ATPlite luminescence, 48 h; series mostly up to 57.5 µM
Procedure, shortened: as §2

[12] = test system: Tov-21-G; test: as above; conditions: Gynecologic cancer cell panel viability, ATPlite luminescence, 48 h; series mostly up to 57.5 µM
Procedure, shortened: as §2

[13] = test system: Tov112D; test: as above; conditions: Gynecologic cancer cell panel viability, ATPlite luminescence, 48 h; series mostly up to 57.5 µM
Procedure, shortened: as §2

[14] = Drug repurposing screens with cells derived from glioblastoma tumor samples (AID 1345199); conditions: GBM patient neurospheres viability, ATP luminescence, 48 h; also: nearly all actives have a fitted effect of over 40% in size; also: potency is read from the fitted curve at half-maximal effect
Procedure, shortened: (§3)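 Four patient lines of CD133+ GBM neurospheres were screened at several concentrations; hits were retested in those lines plus three slower-growing GBM lines, using 48-hour treatment and ATP-based viability.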

[15] = test system: HeLa; test: Primary qHTS to identify gynecologic anti-cancer compounds using libraries of approved drugs and bioactive compounds (AID 1345084); conditions: Gynecologic cancer cell panel viability, ATPlite luminescence, 48 h; series mostly up to 57.5 µM; also: nearly all actives have a fitted effect of over 55% in size
Procedure, shortened: as §2

[16] = test system: OV90; test: as above; conditions: Gynecologic cancer cell panel viability, ATPlite luminescence, 48 h; series mostly up to 57.5 µM
Procedure, shortened: as §2

[17] = test system: astro; test: Drug repurposing screens with cells derived from glioblastoma tumor samples (AID 1345199); conditions: viability, ATP luminescence, 48 h; series mostly up to 45.9 µM; also: nearly all actives have a fitted effect of over 40% in size; also: potency is read from the fitted curve at half-maximal effect
Procedure, shortened: as §3

[18] = molecular target: Nuclear receptor subfamily 1 group I member 2 (Rattus norvegicus) (UniProt Q9R1A7); test: qHTS assay for small molecule activators of the rat pregnane X receptor (rPXR) signaling pathway (AID 651751; call rule not given here); conditions: rPXR reporter cells, luciferase (One-Glo), 24 h
[19] = qHTS assay for small molecule activators of the human pregnane X receptor (PXR) signaling pathway (AID 720659; call rule not given here)
[20] = at 45.9 µM (top of the series), tumour line B
[21] = at 45.9 µM (top of the series), tumour line D
[22] = at 46 µM (top of the series), tumour line A
[23] = at 46.1 µM (top of the series), tumour line C

Chain of Nuclear receptor subfamily 1 group I member 2 (Rattus norvegicus) (Q9R1A7 whole entry, looked up): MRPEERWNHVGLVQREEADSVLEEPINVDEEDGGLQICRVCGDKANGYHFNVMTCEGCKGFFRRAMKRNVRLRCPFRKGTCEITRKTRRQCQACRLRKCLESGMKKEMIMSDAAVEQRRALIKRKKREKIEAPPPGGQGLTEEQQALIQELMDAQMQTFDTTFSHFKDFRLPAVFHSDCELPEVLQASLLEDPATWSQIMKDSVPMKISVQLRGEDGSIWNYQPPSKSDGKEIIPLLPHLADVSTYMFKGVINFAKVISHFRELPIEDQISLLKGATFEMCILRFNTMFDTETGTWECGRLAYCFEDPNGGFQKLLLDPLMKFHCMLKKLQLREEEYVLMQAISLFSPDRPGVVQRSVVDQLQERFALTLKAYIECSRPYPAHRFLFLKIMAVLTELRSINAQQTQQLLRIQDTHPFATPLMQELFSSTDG

OCCN(CCO)c1nc(N2CCCCC2)c2nc(N(CCO)CCO)nc(N3CCCCC3)c2n1
outcome [1]: inactive
Potency [2]: inactive
Potency [3]: inactive
Potency [4]: inactive
Potency [5]: inactive
Potency [6]: inactive
Potency [7]: inactive
Potency [8]: inactive
Potency [9]: inactive
Potency [10]: inactive
Potency [11]: inactive
Potency [12]: inactive
Potency [13]: inactive
activity, negative = cell killing [14, 20]: -2.66%
activity, negative = cell killing [14, 21]: -18.5%
activity, negative = cell killing [14, 22]: -9.97%
activity, negative = cell killing [14, 23]: 1.47%

COc1ccc(C2CNC(=O)C2)cc1OC1CCCC1 (centres undefined)
outcome [1]: inactive
Potency [2]: inactive
Potency [3]: inactive
Potency [4]: inactive
Potency [5]: inactive
Potency [6]: inactive
Potency [7]: inactive
Potency [15]: inactive
Potency [8]: inactive
Potency [9]: inactive
Potency [16]: inactive
Potency [10]: inactive
Potency [11]: inactive
Potency [12]: inactive
Potency [13]: inactive
activity, negative = cell killing ([14]; at 20 µM (top of the series), tumour line C): -0.6%
activity, negative = cell killing ([14]; at 21.2 µM (top of the series), tumour line B): -12.9%
activity, negative = cell killing ([14]; at 21.2 µM (top of the series), tumour line D): -16.7%
activity, negative = cell killing ([14]; at 21.3 µM (top of the series), tumour line A): -26.3%
Potency [17]: inactive

Nc1c2c(nc3ccccc13)CCCC2
outcome [1]: inactive
Potency [2]: inactive
Potency [3]: inactive
Potency [4]: inactive
Potency [6]: inactive
Potency [7]: inactive
Potency [15]: inactive
Potency [8]: inactive
Potency [9]: inactive
Potency [16]: inactive
Potency [10]: inactive
Potency [12]: inactive
Potency [13]: inactive
activity, negative = cell killing [14, 20]: 1.31%
activity, negative = cell killing [14, 23]: -23.5%
Potency ([14]; tumour line A): 20 µM (active)
Potency [17]: inactive
max response [18]: 4.58%
outcome [19]: inactive

CC1COc2c(N3CCN(C)CC3)c(F)cc3c(=O)c(C(=O)O)cn1c23 (centres undefined)
outcome [1]: inactive
Potency [2]: inactive
Potency [3]: inactive
Potency [4]: inactive
Potency [6]: inactive
Potency [7]: inactive
Potency [15]: inactive
Potency [8]: inactive
Potency [9]: inactive
Potency [16]: inactive
Potency [10]: inactive
Potency [11]: inactive
Potency [12]: inactive
Potency [13]: inactive
activity, negative = cell killing [14, 20]: -12.3%
activity, negative = cell killing [14, 21]: -0.592%
activity, negative = cell killing [14, 22]: -24.5%
activity, negative = cell killing [14, 23]: -10.7%
Potency [17]: inactive

CN(C)CCOC(c1ccccc1)c1ccccc1
outcome [1]: inactive
Potency [2]: inactive
Potency [3]: inactive
Potency [4]: inactive
Potency [6]: inactive
Potency [7]: inactive
Potency [15]: inactive
Potency [8]: inactive
Potency [9]: inactive
Potency [16]: inactive
Potency [10]: inactive
Potency [11]: inactive
Potency [12]: inactive
Potency [13]: inactive
activity, negative = cell killing [14, 20]: 0.893%
activity, negative = cell killing [14, 21]: 1.4%
activity, negative = cell killing [14, 23]: 1.73% and -22.4%
Potency ([14]; tumour line A): 22.4 µM (active) and 12.6 µM (active)
max response [18]: 2.67%

Cc1ccccc1N1C(=O)c2cc(S(N)(=O)=O)c(Cl)cc2NC1C (centres undefined)
outcome [1]: inactive
Potency [2]: inactive
Potency [3]: inactive
Potency [4]: inactive
Potency [5]: inactive
Potency [6]: inactive
Potency [7]: inactive
Potency [15]: inactive
Potency [8]: inactive
Potency [9]: inactive
Potency [10]: inactive
Potency [11]: inactive
Potency [12]: inactive
Potency [13]: inactive
activity, negative = cell killing [14, 20]: -0.853% and -2.25%
activity, negative = cell killing [14, 21]: 16.5% and -1.42%
activity, negative = cell killing [14, 22]: -25.2%
activity, negative = cell killing [14, 23]: -19% and -29.3%
Potency ([14]; tumour line A): 35.5 µM (active)

Nc1nnc(-c2cccc(Cl)c2Cl)c(N)n1
outcome [1]: inactive
Potency [2]: inactive
Potency [3]: inactive
Potency [4]: inactive
Potency [5]: inactive
Potency [6]: inactive
Potency [7]: inactive
Potency [15]: inactive
Potency [8]: inactive
Potency [9]: inactive
Potency [16]: inactive
Potency [10]: inactive
Potency [11]: inactive
Potency [12]: inactive
Potency [13]: inactive
activity, negative = cell killing [14, 20]: -10.9%
activity, negative = cell killing [14, 21]: -13.4%
activity, negative = cell killing [14, 22]: -13.9%
activity, negative = cell killing [14, 23]: -25.4%
Potency [17]: inactive

Cc1ccc(C(=O)Nc2ccc(S(=O)(=O)O)c3cc(S(=O)(=O)O)cc(S(=O)(=O)O)c23)cc1NC(=O)c1cccc(NC(=O)Nc2cccc(C(=O)Nc3cc(C(=O)Nc4ccc(S(=O)(=O)O)c5cc(S(=O)(=O)O)cc(S(=O)(=O)O)c45)ccc3C)c2)c1
outcome [1]: inactive
Potency [2]: inactive
Potency [3]: inactive
Potency [4]: inactive
Potency [6]: inactive
Potency [7]: inactive
Potency [15]: inactive
Potency [8]: inactive
Potency [9]: inactive
Potency [16]: inactive
Potency [10]: inactive
Potency [11]: inactive
Potency [12]: inactive
Potency [13]: inactive
activity, negative = cell killing [14, 20]: -18.8%
activity, negative = cell killing [14, 21]: -0.172%
activity, negative = cell killing [14, 22]: -24.3%
activity, negative = cell killing [14, 23]: -24.1%
Potency [17]: inactive

NC(=O)OCC(COC(N)=O)c1ccccc1
outcome [1]: inactive
Potency [2]: inactive
Potency [3]: inactive
Potency [4]: inactive
Potency [5]: inactive
Potency [6]: inactive
Potency [7]: inactive
Potency [15]: inactive
Potency [8]: inactive
Potency [9]: inactive
Potency [16]: inactive
Potency [10]: inactive
Potency [11]: inactive
Potency [12]: inactive
Potency [13]: inactive
activity, negative = cell killing [14, 20]: 2.73%
activity, negative = cell killing [14, 21]: -0.95%
activity, negative = cell killing [14, 22]: -11.1%
activity, negative = cell killing [14, 23]: 48.2%

COc1cc2nc(N3CCN(C(=O)C4COc5ccccc5O4)CC3)nc(N)c2cc1OC (centres undefined)
outcome [1]: inactive
Potency [2]: inactive
Potency [3]: inactive
Potency [4]: inactive
Potency [6]: inactive
Potency [7]: inactive
Potency [15]: inactive
Potency [8]: inactive
Potency [9]: inactive
Potency [10]: inactive
Potency [12]: inactive
Potency [13]: inactive
activity, negative = cell killing [14, 20]: -16.3%
activity, negative = cell killing [14, 21]: -29.3%
activity, negative = cell killing [14, 23]: -17.1%
Potency ([14]; tumour line A): 11.2 µM (active)

NCCS(=O)(=O)O
outcome [1]: inactive
Potency [2]: inactive
Potency [3]: inactive
Potency [4]: inactive
Potency [5]: inactive
Potency [6]: inactive
Potency [7]: inactive
Potency [15]: inactive
Potency [8]: inactive
Potency [9]: inactive
Potency [16]: inactive
Potency [10]: inactive
Potency [11]: inactive
Potency [12]: inactive
Potency [13]: inactive
activity, negative = cell killing [14, 20]: -27.3%
activity, negative = cell killing [14, 21]: -0.425%
activity, negative = cell killing [14, 22]: 17.9%
activity, negative = cell killing [14, 23]: -20.3%

CCC1(C)CC(=O)NC1=O (centres undefined)
outcome [1]: inactive
Potency [2]: inactive
Potency [3]: inactive
Potency [4]: inactive
Potency [6]: inactive
Potency [7]: inactive
Potency [15]: inactive
Potency [8]: inactive
Potency [9]: inactive
Potency [10]: inactive
Potency [11]: inactive
Potency [12]: inactive
Potency [13]: inactive
activity, negative = cell killing [14, 20]: -5.39%
activity, negative = cell killing [14, 21]: -6.6%
activity, negative = cell killing [14, 22]: -18.2%
activity, negative = cell killing [14, 23]: -11.1%
Potency [17]: inactive
